“And” between values parts separate entries of the source, which are not always exact repeats. Equal values may be shown once. Out of some 5,500 compounds screened, about 2,000 (36%) were called active. About 18% were inconclusive and are not listed. Rule as the data show it: active = normalized growth mostly below about 0.91 (no sharp cut-off); inconclusive = no clear call, values can overlap the other calls; inactive = mostly above about 0.92. Some of the results follow.
Test: chemical genetic growth profiling, strain panel (AID 1159580);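 also: tested at 20 µM; growth read once vehicle control cultures reached saturation at 30 °C; 1 = growth at the plate median or of vehicle wells; lower values mean less growth of the strain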
Settings: S. cerevisiae deletion strains, growth OD

Measured: normalized growth

O=c1n(CCCN2CCN(c3cccc(Cl)c3)CC2)nc2ccccn12
inactive: locus YAL013W, strain DEP1, stronger effect = lower value 0.995 | locus YAL021C, strain ccr4, stronger effect = lower value 0.939 | locus YAL026C, strain drs2, stronger effect = lower value 0.987 | locus YAL030W, strain snc1, stronger effect = lower value 0.988 | locus YAL040C, strain CLN3, stronger effect = lower value 0.987 | locus YBL061C, strain skt5, stronger effect = lower value 0.983 | locus YBR009C, strain hhf1, stronger effect = lower value 0.983 | locus YBR021W, strain FUR4, stronger effect = lower value 0.998 | locus YBR023C, strain chs3, stronger effect = lower value 0.981 | locus YBR171W, strain sec66, stronger effect = lower value 0.979 | locus YBR229C, strain ROT2, stronger effect = lower value 0.951 | locus YBR231C, strain swc5, stronger effect = lower value 0.981 | locus YBR279W, strain paf1, stronger effect = lower value 0.985 | locus YCL011C, strain gbp2, stronger effect = lower value 0.976 | locus YCL016C, strain dcc1, stronger effect = lower value 0.982 | locus YCL029C, strain bik1, stronger effect = lower value 0.987 | locus YCL061C, strain MRC1 (second series), stronger effect = lower value 0.998 | locus YCL061C, strain MRC1, stronger effect = lower value 0.984 | locus YCL069W, strain vba3, stronger effect = lower value 0.975 | locus YCR088W, strain abp1, stronger effect = lower value 0.978 | locus YDL005C, strain med2, stronger effect = lower value 0.965 | locus YDL035C, strain GPR1, stronger effect = lower value 0.984 | locus YDL040C, strain nat1, stronger effect = lower value 0.979 | locus YDL074C, strain BRE1, stronger effect = lower value 0.941 | locus YDL101C, strain DUN1, stronger effect = lower value 0.97 | locus YDL134C, strain PPH21, stronger effect = lower value 1 | locus YDL185W, strain tfp1, stronger effect = lower value 0.982 | locus YDL192W, strain arf1, stronger effect = lower value 0.986 | locus YDR001C, strain nth1, stronger effect = lower value 0.986 | locus YDR069C, strain doa4, stronger effect = lower value 0.966 | locus YDR101C, strain arx1, stronger effect = lower value 0.97 | locus YDR137W, strain rgp1, stronger effect = lower value 0.94 | locus YDR150W, strain NUM1, stronger effect = lower value 0.992 | locus YDR159W, strain sac3, stronger effect = lower value 0.956 | locus YDR162C, strain NBP2, stronger effect = lower value 0.991 | locus YDR195W, strain ref2 0.977 | locus YDR297W, strain sur2, stronger effect = lower value 0.98 | locus YDR318W, strain mcm21, stronger effect = lower value 0.998 | locus YDR334W, strain swr1, stronger effect = lower value 0.964 | locus YDR335W, strain msn5, stronger effect = lower value 0.984 | locus YDR363W, strain ESC2, stronger effect = lower value 0.998 | locus YDR388W, stronger effect = lower value 0.989 | locus YDR392W, strain spt3, stronger effect = lower value 0.95 | locus YDR502C, strain sam2, stronger effect = lower value 0.989 | locus YEL003W, strain gim4, stronger effect = lower value 0.986 | locus YEL037C, strain rad23, stronger effect = lower value 0.964 | locus YEL061C, strain CIN8 (second series), stronger effect = lower value 0.975 | locus YEL061C, strain CIN8, stronger effect = lower value 0.986 | locus YER002W, strain NOP16, stronger effect = lower value 1 | locus YER015W, strain faa2, stronger effect = lower value 0.978 | locus YER016W, strain bim1, stronger effect = lower value 0.987 | locus YER110C, stronger effect = lower value 0.984 | locus YER111C, strain swi4, stronger effect = lower value 0.971 | locus YER155C, strain BEM2 (second series), stronger effect = lower value 0.948 | locus YER155C, strain BEM2, stronger effect = lower value 0.994 | locus YER167W, strain BCK2, stronger effect = lower value 1 | locus YFR010W, strain ubp6, stronger effect = lower value 0.975 | locus YGL078C, strain dbp3, stronger effect = lower value 0.999 | locus YGL086W, strain mad1, stronger effect = lower value 0.976 | locus YGL167C, strain pmr1, stronger effect = lower value 0.976 | locus YGL173C, strain kem1, stronger effect = lower value 0.973 | locus YGL227W, strain vid30, stronger effect = lower value 0.985 | locus YGL240W, strain doc1, stronger effect = lower value 0.98 | locus YGL248W, strain PDE1, stronger effect = lower value 0.964 | locus YGL253W, strain hxk2, stronger effect = lower value 0.999 | locus YGR078C, strain PAC10, stronger effect = lower value 0.99 | locus YGR135W, strain pre9, stronger effect = lower value 1.03 | locus YGR229C, strain SMI1, stronger effect = lower value 1.01 | locus YGR252W, strain gcn5, stronger effect = lower value 0.993 | locus YHR013C, strain ard1, stronger effect = lower value 0.854 | locus YHR027C, strain rpn1, stronger effect = lower value 0.978 | locus YHR030C, strain SLT2, stronger effect = lower value 1 and 0.995 | locus YHR079C, strain IRE1 (second series), stronger effect = lower value 0.998 | locus YHR079C, strain IRE1, stronger effect = lower value 1 | locus YHR094C, strain hxt1, stronger effect = lower value 0.99 | locus YHR129C, strain ARP1, stronger effect = lower value 0.994 | locus YHR142W, strain chs7, stronger effect = lower value 0.985 | locus YHR200W, strain rpn10, stronger effect = lower value 0.997 | locus YIL066C, strain RNR3, stronger effect = lower value 0.955 | locus YIL073C, strain SPO22, stronger effect = lower value 1.13 | locus YIL125W, strain kgd1, stronger effect = lower value 0.988 | locus YIR030C, strain dcg1, stronger effect = lower value 0.987 | locus YJL092W, strain hpr5, stronger effect = lower value 0.97 | locus YJL095W, strain BCK1 (second series), stronger effect = lower value 0.987 | locus YJL095W, strain BCK1, stronger effect = lower value 0.898 and 1 | locus YJL115W, strain asf1, stronger effect = lower value 0.978 | locus YJL129C, strain trk1, stronger effect = lower value 0.946 | locus YJL134W, strain LCB3, stronger effect = lower value 0.992 | locus YJL154C, strain vps35, stronger effect = lower value 0.975 | locus YJL164C, strain tpk1, stronger effect = lower value 0.984 | locus YJL166W, strain qcr8, stronger effect = lower value 0.969 | locus YJL168C, strain set2, stronger effect = lower value 0.993 | locus YJL187C, strain SWE1 (second series), stronger effect = lower value 0.932 | locus YJL187C, strain SWE1, stronger effect = lower value 0.979 | locus YJR043C, strain POL32, stronger effect = lower value 0.936
